Measurements published in the supplement of paper PMC12494721.
Structures can show the parent of a compound that is named as a salt.

Columns and labels:
Settings in all cases: incubation time: 27 h, anaerobic, 37 °C;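 for the amine columns active = adjusted P below 0.05 in both replicates with a change the same way and a mean fold change under 0.8 or over 1.25; inactive = the rest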
[1] = tested on: Clostridium sporogenes DSM 1664; test: growth (OD595) fold change vs plate DMSO controls (fold change (ratio)); higher = more growth
In short: (§1)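 Growth is calculated as fold change against the median of the DMSO control wells on each plate. Readings at 595 nm from anaerobic mGAM cultures (96-well, 27 h, 37 °C) were blank-subtracted, background-corrected with 20 µM compound solutions in water, and converted to OD by a calibration factor of 5. Fold changes above 1.5 were recorded as NA, and results are means of 2 biological replicates.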

Escherichia coli IAI1 [2] = test: as above
In short: as §1

[3] = tested on: Klebsiella aerogenes DSM 30053; test: as above
In short: as §1

[4] = tested on: Ruminococcus gnavus DSM 108212; test: as above
In short: as §1

[5] = tested on: Klebsiella aerogenes DSM 30053; test: fold change of Histamine concentration vs plate DMSO controls (fold change (ratio)); higher = more amine produced, active = hit call of the paper (significant change in both replicates, either direction)
In short: (§2)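 Amine values are fold changes relative to DMSO-only wells on the same plate. They derive from 27 h, 37 °C anaerobic mGAM cultures of four gut bacterial strains in 80 µL wells, dosed at 20 µM final, or 50 µM final for sweeteners. Extraction of the whole culture, LC–triple-quadrupole MS in dynamic MRM mode, external calibration curves and within-batch drift correction were used, with 2 biological replicates averaged.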

[6] = tested on: Clostridium sporogenes DSM 1664; test: fold change of Tryptamine concentration vs plate DMSO controls (fold change (ratio)); higher = more amine produced, active = hit call of the paper (significant change in both replicates, either direction)
In short: as §2

[7] = tested on: Ruminococcus gnavus DSM 108212; test: as above
In short: as §2

Escherichia coli IAI1 [8] = test: fold change of Putrescine concentration vs plate DMSO controls (fold change (ratio)); higher = more amine produced, active = hit call of the paper (significant change in both replicates, either direction)
In short: as §2

[9] = tested on: Klebsiella aerogenes DSM 30053; test: as above
In short: as §2

Escherichia coli IAI1 [10] = test: fold change of Cadaverine concentration vs plate DMSO controls (fold change (ratio)); higher = more amine produced, active = hit call of the paper (significant change in both replicates, either direction)
In short: as §2

[11] = tested on: Klebsiella aerogenes DSM 30053; test: as above
In short: as §2

[12] = tested on: Ruminococcus gnavus DSM 108212; test: fold change of 2-Phenylethylamine concentration vs plate DMSO controls (fold change (ratio)); higher = more amine produced, active = hit call of the paper (significant change in both replicates, either direction)
In short: as §2

Structure (SMILES) | growth [1] | growth (Escherichia coli IAI1 [2]) | growth [3] | growth [4] | fold change of Histamine concentration [5] | fold change of Tryptamine concentration [6] | fold change of Tryptamine concentration [7] | fold change of Putrescine concentration (Escherichia coli IAI1 [8]) | fold change of Putrescine concentration [9] | fold change of Cadaverine concentration (Escherichia coli IAI1 [10]) | fold change of Cadaverine concentration [11] | fold change of 2-Phenylethylamine concentration [12]
N#C/C(=C1/SCC(c2ccccc2Cl)S1)n1ccnc1 (stereo not drawn) [Lanoconazole] (20 µM) | 0.991 | 0.983 | 1 | 1.1 | 0.945 (inactive) | 0.98 (inactive) | 0.982 (inactive) | 1.04 (inactive) | 1.01 (inactive) | 1.01 (inactive) | 1 (inactive) | 0.949 (inactive)
C[C@]12CCC(=O)C=C1C=C[C@@H]1[C@@H]2CC[C@@]2(C)[C@H]1CC[C@@]21CCC(=O)O1 [Canrenone] (20 µM) | 1.01 | 1.03 | 1.01 | 1.03 | 0.908 (inactive) | 1 (inactive) | 1.12 (inactive) | 0.86 (inactive) | 0.967 (inactive) | 0.878 (inactive) | 1.02 (inactive) | 1.14 (inactive)
CN(N=O)C(=O)N[C@H]1C(O)O[C@H](CO)[C@@H](O)[C@@H]1O (mixture of isomers) [Streptozotocin] (20 µM) | 1.04 | 1.19 | 1 | 0.279 | 0.835 (inactive) | 0.798 (inactive) | 0.312 (active) | 1.04 (inactive) | 0.962 (inactive) | 1.31 (active) | 0.993 (inactive) | 0.376 (inactive)
O=C(NCCCN1CCOCC1)c1ccc(Cl)cc1 [Eprobemide] (20 µM) | 1.11 | 1.1 | 1.07 | 1.04 | 0.982 (inactive) | 1.02 (inactive) | 1.06 (inactive) | 0.929 (inactive) | 0.934 (inactive) | 0.942 (inactive) | 1.05 (inactive) | 1.12 (inactive)
O=c1[nH]c(=O)n([C@H]2C[C@H](O)[C@@H](CO)O2)cc1I [Idoxuridine] (20 µM) | 0.856 | 1.02 | 1.04 | 0.871 | 1.03 (inactive) | 1.25 (active) | 1.05 (inactive) | 1.18 (inactive) | 1.02 (inactive) | 0.982 (inactive) | 1 (inactive) | 1.08 (inactive)
CCN(CC)CCNC(=O)c1cc(Cl)c(N)cc1OC [Metoclopramide monohydrochloride] (20 µM) | 1.08 | 1.01 | 1 | 1.13 | 1.03 (inactive) | 0.988 (inactive) | 1.02 (inactive) | 0.875 (inactive) | 1.03 (inactive) | 0.826 (inactive) | 0.998 (inactive) | 1 (inactive)
O=C(O)c1ccccc1Nc1cccc(C(F)(F)F)c1 [Flufenamic acid] (20 µM) | 1.16 | 0.983 | 1.07 | 0.538 | 0.993 (inactive) | 0.918 (inactive) | 0.989 (inactive) | 1.03 (inactive) | 1.02 (inactive) | 1.03 (inactive) | 1.02 (inactive) | 0.981 (inactive)
COC(=O)C1=C(C)NC(C)=C(C(=O)OC)C1c1ccccc1[N+](=O)[O-] [Nifedipine] (20 µM) | 1.07 | 1.12 | 0.991 | 0.883 | 1.05 (inactive) | 1.02 (inactive) | 1 (inactive) | 1.05 (inactive) | 1.01 (inactive) | 0.955 (inactive) | 1 (inactive) | 0.92 (inactive)
CCCCN(CCCC)CCCOC(=O)c1ccc(N)cc1 [Butacaine] (20 µM) | 1.11 | 1.03 | 1.02 | 1 | 1.03 (inactive) | 0.973 (inactive) | 0.951 (inactive) | 0.955 (inactive) | 1.01 (inactive) | 1.02 (inactive) | 1 (inactive) | 0.913 (inactive)
CC(C)NC[C@@H](O)COc1cccc2ccccc12 [(R) Propranolol hydrochloride] (20 µM) | 1.08 | 0.856 | 0.86 | 0.617 | 1.01 (inactive) | 1.04 (inactive) | 0.95 (inactive) | 0.979 (inactive) | 0.993 (inactive) | 1.01 (inactive) | 0.987 (inactive) | 0.945 (inactive)
CC(=O)OCC(=O)[C@@]1(O)CC[C@H]2[C@@H]3CCC4=CC(=O)CC[C@]4(C)[C@@]3(F)[C@@H](O)C[C@@]21C [Fludrocortisone acetate] (20 µM) | 0.949 | 1.09 | 1.03 | 1.06 | 1.01 (inactive) | 1 (inactive) | 1.01 (inactive) | 1.09 (inactive) | 1 (inactive) | 1.02 (inactive) | 1 (inactive) | 0.966 (inactive)
CC/C(=C(/CC)c1ccc(O)cc1)c1ccc(O)cc1 [Diethylstilbestrol] (20 µM) | 0.583 | 0.984 | 1 | 0.991 | 1.03 (inactive) | 0.432 (active) | 0.88 (inactive) | 1 (inactive) | 1.01 (inactive) | 1.02 (inactive) | 0.993 (inactive) | 0.865 (inactive)
N=C(N=C(N)N)N1CCOCC1 [Moroxidine hydrochloride] (20 µM) | 0.931 | 1.05 | 1 | 1.39 | 1.11 (inactive) | 0.987 (inactive) | 1.18 (inactive) | 0.989 (inactive) | 1.06 (inactive) | 0.916 (inactive) | 1.09 (inactive) | 1.34 (active)
C=C1C[C@@]23CC[C@H]4[C@@](C)(CCC[C@@]4(C)C(=O)O[C@@H]4O[C@H](CO)[C@@H](O)[C@H](O)[C@H]4O)[C@@H]2CC[C@]1(O[C@@H]1O[C@H](CO)[C@@H](O)[C@H](O)[C@H]1O)C3 [Rubusoside] (50 µM) | 1.1 | 1 | 0.969 | 1.01 | 1.01 (inactive) | 1 (inactive) | 0.989 (inactive) | 1.05 (inactive) | 1.01 (inactive) | 1.02 (inactive) | 0.991 (inactive) | 0.981 (inactive)
CCN(CC)C(=S)SSC(=S)N(CC)CC [Disulfiram] (20 µM) | 1.03 | 0.988 | 0.991 | 1.38 | 1.06 (inactive) | 0.992 (inactive) | 1 (inactive) | 1.09 (inactive) | 1.03 (inactive) | 0.969 (inactive) | 1 (inactive) | 0.955 (inactive)
CC=CC(=O)N(CC)c1ccccc1C [Crotamiton] (20 µM) | 0.871 | 1.05 | 1.01 | 1.07 | 1.06 (inactive) | 1.01 (inactive) | 1.07 (inactive) | 1.02 (inactive) | 1.01 (inactive) | 0.967 (inactive) | 1.01 (inactive) | 1.12 (inactive)
Cc1cc2c(cc1S(N)(=O)=O)S(=O)(=O)CCC2 [Meticrane] (20 µM) | 0.974 | 1.03 | 1.02 | 1.24 | 1.05 (inactive) | 1.01 (inactive) | 0.986 (inactive) | 0.983 (inactive) | 1.01 (inactive) | 1.02 (inactive) | 0.986 (inactive) | 1 (inactive)
c1ccc([C@H]2CN3CCSC3=N2)cc1 [Levamisole hydrochloride] (20 µM) | 1 | 0.988 | 0.966 | 1 | 1.07 (inactive) | 0.986 (inactive) | 0.908 (inactive) | 0.967 (inactive) | 1.02 (inactive) | 1.01 (inactive) | 0.994 (inactive) | 0.961 (inactive)
CC(C)(c1ccc(O)cc1)c1ccc(O)cc1 [Bisphenol A] (20 µM) | 0.972 | 1.04 | 1 | 0.996 | 1.01 (inactive) | 0.959 (inactive) | 0.976 (inactive) | 0.981 (inactive) | 0.988 (inactive) | 0.991 (inactive) | 0.985 (inactive) | 0.942 (inactive)
N[C@@H](Cc1ccc(O)c(O)c1)C(=O)O [Levodopa] (20 µM) | 1.09 | 0.977 | 0.989 | 0.94 | 1.05 (inactive) | 1.03 (inactive) | 1.03 (inactive) | 1 (inactive) | 1.02 (inactive) | 0.975 (inactive) | 0.997 (inactive) | 1.04 (inactive)
CN(Cc1ccc(C(C)(C)C)cc1)Cc1cccc2ccccc12 [Butenafine hydrochloride] (20 µM) | 1.12 | 1.04 | 0.979 | 0.838 | 1.11 (inactive) | 0.918 (inactive) | 0.96 (inactive) | 1.05 (inactive) | 1.01 (inactive) | 1.02 (inactive) | 0.992 (inactive) | 1.03 (inactive)
CC(C)Oc1ccc2c(=O)c(-c3ccccc3)coc2c1 [Ipriflavone] (20 µM) | 0.986 | 1.01 | 0.992 | 1.03 | 1 (inactive) | 1.01 (inactive) | 1.04 (inactive) | 0.98 (inactive) | 1.02 (inactive) | 1.04 (inactive) | 0.989 (inactive) | 1.02 (inactive)
CC(C)=C/C(C)=N/Nc1nncc2ccccc12 [Budralazine] (20 µM) | 1.12 | 1.05 | 0.989 | 0.98 | 1.03 (inactive) | 0.98 (inactive) | 0.994 (inactive) | 0.992 (inactive) | 1.02 (inactive) | 0.963 (inactive) | 1 (inactive) | 0.969 (inactive)
C[C@@H](O)[C@H]1C(=O)N2C(C(=O)O)=C(SCCNC=N)C[C@H]12 [Imipenem] (20 µM) | 0.318 | 1.08 | 0.85 | 0.0868 | 0.772 (inactive) | 0.0417 (active) | 0.0408 (active) | 0.971 (inactive) | 1.03 (inactive) | 1.65 (active) | 1 (inactive) | 0.0463 (active)
